Results from PubChem BioAssay (NCATS).
Records with an inconclusive call do not appear. The source made the active and inactive calls. Calls come from the whole dose curve; as a rule, active = well fitted inhibition curve with a large enough effect; inconclusive = small, poorly fitted or top-dose-only effect; inactive = flat fitted curve, though single readings scatter.

How the values were obtained:
Assay in all cases: qHTS profiling for inhibitors of Plasmodium falciparum proliferation (AID 504749); note: nearly all actives have a fitted effect of over 60% in size
Details in all cases: P. falciparum in erythrocytes, SYBR Green DNA, 72 h; series mostly up to 28.7 µM
CP256 = tested on: CP256
Outline: (§1)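 Parasite proliferation within erythrocytes, 72 h exposure. Endpoint: SYBR Green I fluorescence after overnight lysis at room temperature. Controls: 0.29 uM artemisinin, DMSO.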

CP260 = tested on: CP260
Outline: as §1

CP262 = tested on: CP262
Outline: as §1

CP265 = tested on: CP265
Outline: as §1

CP266 = tested on: CP266
Outline: as §1

CP268 = tested on: CP268
Outline: as §1

CP269 = tested on: CP269
Outline: as §1

CP286 = tested on: CP286
Outline: as §1

CP291 = tested on: CP291
Outline: as §1

CP297 = tested on: CP297
Outline: as §1

CP305 = tested on: CP305
Outline: as §1

CP315 = tested on: CP315
Outline: as §1

CP325 = tested on: CP325
Outline: as §1

CP329 = tested on: CP329
Outline: as §1

CP335 = tested on: CP335
Outline: as §1

DFO2036 = tested on: DFO2036
Outline: as §1

DIV14 = tested on: DIV14
Outline: as §1

DIV17 = tested on: DIV17
Outline: as §1

DIV30 = tested on: DIV30
Outline: as §1

Dd2 = tested on: Dd2
Outline: as §1

ECU = tested on: ECU
Outline: as §1

FAB9 = tested on: FAB9
Outline: as §1

GB4 = tested on: GB4
Outline: as §1

HB3 = tested on: HB3
Outline: as §1

ICS = tested on: ICS
Outline: as §1

JCK = tested on: JCK
Outline: as §1

N140 = tested on: N140
Outline: as §1

P93_24 = tested on: P93_24
Outline: as §1

P94_40 = tested on: P94_40
Outline: as §1

PAD = tested on: PAD
Outline: as §1

PC15 = tested on: PC15
Outline: as §1

PC26 = tested on: PC26
Outline: as §1

PC49 = tested on: PC49
Outline: as §1

SC27B = tested on: SC27B
Outline: as §1

TAB109 = tested on: TAB109
Outline: as §1

TAB113 = tested on: TAB113
Outline: as §1

TAB165 = tested on: TAB165
Outline: as §1

W2 = tested on: W2
Outline: as §1

Measured: Potency

CC1(C)S[C@@H]2[C@H](NC(=O)Cc3ccccc3)C(=O)N2[C@@H]1C(=O)O
inactive: CP256 | CP260 | CP262 | CP265 | CP266 | CP268 | CP269 | CP286 | CP291 | CP297 | CP305 | CP315 | CP325 | CP329 | CP335 | DFO2036 | DIV14 | DIV17 | DIV30 | Dd2 | ECU | FAB9 | GB4 | HB3 | ICS | JCK | N140 | P93_24 | P94_40 | PAD | PC15 | PC26 | PC49 | SC27B | TAB109 | TAB113 | TAB165 | W2
